Reference: PubChem BioAssay (NCI)
About 83,000 compounds went through this panel and 20% of them were active in at least one assay; those are over-represented in the sample as a whole.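 The endpoint reported here, percent growth, reads 100 for growth as untreated, 0 for no net growth and -100 for all cells dead.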 Calls of active or inactive are those of the source. How the source made its calls: active means growth percent below 10; inactive means the rest.

Legend:
Assay in all cases: NCI-60 one-dose screen, 48 h (100 = growth as untreated, 0 = no growth, -100 = all killed)
Settings in all cases: 10 µM unless noted
NCI-H23 lung = system: NCI-H23 lung
NCI-H226 lung = system: NCI-H226 lung
NCI-H322M lung = system: NCI-H322M lung
HOP-62 NSCLC = system: HOP-62 NSCLC
HOP-92 NSCLC = system: HOP-92 NSCLC
NCI-H522 lung = system: NCI-H522 lung
786-0 renal = system: 786-0 renal
COLO 205 colon = system: COLO 205 colon
DU-145 prostate = system: DU-145 prostate
K-562 leukemia = system: K-562 leukemia
MALME-3M melanoma = system: MALME-3M melanoma
MDA-MB-231 breast = system: MDA-MB-231 breast
RXF 393 renal = system: RXF 393 renal
SF-268 CNS = system: SF-268 CNS
SF-295 CNS = system: SF-295 CNS
SF-539 CNS = system: SF-539 CNS
UACC-257 melanoma = system: UACC-257 melanoma
M14 melanoma = system: M14 melanoma
A549/ATCC NSCLC = system: A549/ATCC NSCLC

Measured: growth

O=C1/C(=C\c2ccco2)SC(=S)N1CCc1ccc(O)cc1
inactive: NCI-H23 lung 101% | NCI-H226 lung 101% | NCI-H322M lung 90.6% | HOP-62 NSCLC 98.1% | HOP-92 NSCLC 61.2% | NCI-H522 lung 68.9% | 786-0 renal 99.4% | COLO 205 colon 126% | DU-145 prostate 67.8% | K-562 leukemia 84.8% | MALME-3M melanoma 82% | MDA-MB-231 breast 80.5% | RXF 393 renal 98.3% | SF-268 CNS 94.8% | SF-295 CNS 105% | SF-539 CNS 88.5% | UACC-257 melanoma 90.1% | M14 melanoma 96%

COc1cccc(-c2nn(-c3ccccc3)cc2-c2ccnc(NCCCO)c2)c1
inactive: NCI-H23 lung 51.5% | NCI-H226 lung 69.2% | NCI-H322M lung 66% | HOP-62 NSCLC 27.1% | HOP-92 NSCLC 41.8% | A549/ATCC NSCLC 35.1% | 786-0 renal 48.7% | COLO 205 colon 11.2% | DU-145 prostate 63.8% | MALME-3M melanoma 51.4% | MDA-MB-231 breast 38.4% | RXF 393 renal 47.6% | SF-268 CNS 53.7% | SF-295 CNS 27.1% | SF-539 CNS 33.5% | M14 melanoma 12.8%
active: K-562 leukemia 8.63%

C#CCn1c(C)cc(C)c(C#N)c1=O
inactive: NCI-H23 lung 107% | NCI-H226 lung 114% | NCI-H322M lung 103% | HOP-62 NSCLC 109% | HOP-92 NSCLC 98.3% | NCI-H522 lung 103% | A549/ATCC NSCLC 104% | 786-0 renal 99.9% | COLO 205 colon 110% | DU-145 prostate 110% | K-562 leukemia 103% | MALME-3M melanoma 96.9% | MDA-MB-231 breast 101% | RXF 393 renal 124% | SF-268 CNS 98.3% | SF-295 CNS 99.7% | SF-539 CNS 97.7% | UACC-257 melanoma 103% | M14 melanoma 106%

COc1ccc(/C=C/C(=O)NCC(C)O)cc1 (stereo unspecified)
inactive: NCI-H23 lung 93.5% | NCI-H226 lung 91.5% | NCI-H322M lung 94.5% | HOP-62 NSCLC 89.1% | HOP-92 NSCLC 101% | NCI-H522 lung 85% | A549/ATCC NSCLC 83.2% | 786-0 renal 100% | COLO 205 colon 104% | DU-145 prostate 103% | K-562 leukemia 122% | MALME-3M melanoma 101% | MDA-MB-231 breast 100% | RXF 393 renal 90.7% | SF-268 CNS 94% | SF-295 CNS 99.7% | SF-539 CNS 92.8% | M14 melanoma 101%

CC(=O)OC[C@]12CC[C@@H](/C(C)=N/O)[C@@H]1[C@H]1CC[C@@H]3[C@@]4(C)CCCNC(C)(C)[C@@H]4CC[C@@]3(C)[C@]1(C)CC2
inactive: NCI-H23 lung 86.2% | NCI-H226 lung 88.5% | NCI-H322M lung 90.7% | HOP-62 NSCLC 85.2% | HOP-92 NSCLC 66.9% | NCI-H522 lung 83.8% | A549/ATCC NSCLC 64.6% | 786-0 renal 73.5% | COLO 205 colon 75.8% | DU-145 prostate 77.3% | K-562 leukemia 41.3% | MALME-3M melanoma 89.2% | MDA-MB-231 breast 82.7% | RXF 393 renal 71.2% | SF-268 CNS 62.8% | SF-295 CNS 84.5% | SF-539 CNS 79.5% | UACC-257 melanoma 81.4% | M14 melanoma 78.1%

Fc1ccc(Nc2nc(Nc3ccc(-c4nc5ccccc5[nH]4)cc3)nc(N3CCCC3)n2)cc1
inactive: NCI-H23 lung 75.1% | NCI-H226 lung 79.9% | NCI-H322M lung 96% | HOP-62 NSCLC 78.6% | HOP-92 NSCLC 64.4% | NCI-H522 lung 78.8% | A549/ATCC NSCLC 61.2% | 786-0 renal 85.2% | COLO 205 colon 86% | DU-145 prostate 93.3% | MALME-3M melanoma 85.7% | MDA-MB-231 breast 61.6% | RXF 393 renal 77.8% | SF-268 CNS 91.2% | SF-295 CNS 90.9% | SF-539 CNS 81.6%
active: K-562 leukemia -38.8% | M14 melanoma -58.3%

O=c1c(CNc2ccc(S(=O)(=O)Nc3ncccn3)cc2)coc2ccccc12
inactive: NCI-H23 lung 102% | NCI-H226 lung 103% | NCI-H322M lung 97.1% | HOP-62 NSCLC 93% | HOP-92 NSCLC 102% | NCI-H522 lung 89.7% | A549/ATCC NSCLC 93.5% | 786-0 renal 102% | COLO 205 colon 105% | DU-145 prostate 108% | K-562 leukemia 100% | MALME-3M melanoma 94% | MDA-MB-231 breast 99.9% | RXF 393 renal 103% | SF-268 CNS 108% | SF-539 CNS 95.2% | UACC-257 melanoma 108% | M14 melanoma 99.2%

COc1cc2nc(Cl)nc(Nc3cccc(C(=O)/C=C/c4ccccc4)c3)c2cc1OC
active: K-562 leukemia 9.16% | SF-539 CNS 2.74%
inactive: NCI-H23 lung 68.6% | NCI-H226 lung 66.1% | NCI-H322M lung 90.3% | HOP-62 NSCLC 70.1% | HOP-92 NSCLC 82.2% | NCI-H522 lung 56.9% | A549/ATCC NSCLC 74.5% | 786-0 renal 52.7% | COLO 205 colon 62.9% | DU-145 prostate 87.7% | MALME-3M melanoma 78% | MDA-MB-231 breast 67.6% | RXF 393 renal 68.4% | SF-268 CNS 85.9% | SF-295 CNS 69.5% | UACC-257 melanoma 96.5% | M14 melanoma 51.2%
